Here are results for 25 compounds from PubChem BioAssay.

The nature of the test: probe aNog binding to arrayed compounds – biochemical, biotinylated probe, 635/667 nm fluorescence, primary screen (AID 1115).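 Also: probe is biotinylated aNog protein used at 0.15 µg/mL for 1 h at 4 C; z-score combines 667 nm fluorescence of each spot with its signal to noise.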 To be noted: small-molecule microarray, higher = more signal.
Consider `CC(C)C(=C=CC[C@H](O)c1ccccc1OCCO)C[C@H](O)c1cc(Cl)cc(Cl)c1O`, for which the composite z-score was 0.158. The same measure for `COc1ccc(C(=O)Nc2ccc3c(c2)[C@@]2(O[C@H](CCO)[C@@H]([Si](C)(C)c4ccc(OC)cc4)[C@@H]2C)C(=O)N3Cc2ccccc2)cc1`: 0.56; for `CC(C)(C)OC(=O)CC[C@@]1(C(=O)NCCN2CCOCC2)N=C(c2ccc(OCCCO)cc2)O[C@@H]1c1ccccc1CN=[N+]=[N-]`: -0.481. The same measure for `CC(C)C(CO)N1C(=O)[C@@H]2C3C(=O)OCCC/C=C\[C@H]3OC23C=CCN(Cc2ccccc2)C(=O)[C@@H]13` (stereo not given in full): -0.103; for `COC(=O)C(CC#Cc1ccc2c(c1)[C@]1(C(=O)N2)[C@H](C(=O)N2CCc3cc(OC)c(OC)cc3C2)[C@H]2C(=O)O[C@H](c3ccccc3)[C@H](c3ccccc3)N2[C@@H]1c1ccccc1OCCO)C(=O)OC`: 0.682. The same measure for `CC(C)=CCCC=C(C)C(O)C1C=CC2C(=O)N(c3ccccc3)C(=O)C2N1Nc1ccc(C#N)cc1` (stereo not given): -0.468; for `C=CCC(OC(C)=O)[C@@H]1[C@@H](N(Cc2cccc3ccccc23)C(=O)Cc2ccc(OC)cc2)c2cc(OCCCO)ccc2N1C(=O)Cc1ccc2ccccc2c1` (stereo not given in full): -0.308; for `CN1C(=O)C2C=CC(C(O)c3ccc(-c4ccccc4)s3)N(NC(=O)OC(C)(C)C)C2C1=O` (stereo not given): 1.38. As to `COC(=O)[C@@]1(Cc2ccccc2)N=C(c2ccc(OCCCO)cc2)O[C@H]1c1ccccc1CN=[N+]=[N-]`, the composite z-score is -0.593.

The compound `COc1ccc([Si](C)(C)[C@H]2[C@H](CC(=O)N3Cc4ccccc4C[C@H]3CO)O[C@@]3(C(=O)N(C)c4ccccc43)[C@@H]2C)cc1` had a composite z-score of -0.299.

Turning to `C=CCC(OC(C)=O)[C@@H]1[C@@H](N(Cc2cc3ccccc3o2)C(=O)c2cccc3ccccc23)c2cc(OCCCO)ccc2N1C(=O)c1ccc2ccccc2n1` (stereo not given in full), the composite z-score was -0.0381. The figure for `CCOC(=O)C[C@H]1[C@H](OC(=O)c2ccccc2-c2ccccc2)[C@@H](NC(=O)C2CCCCC2)c2cc(OCCCO)ccc2N1C(=O)c1ccc2ccccc2n1` is 0.0707; for `O=C1C2C=CC(C(O)C3CCCCC3)N(n3cnnc3)C2C(=O)N1Cc1ccccc1` (stereo not given) it is 1.07.

Compound `C=CCOC(=O)[C@@H]1[C@H]2C(=O)O[C@H](c3ccccc3)[C@H](c3ccccc3)N2[C@H](c2ccc(OCCOC(=O)[C@H]3C[C@H]4C(=O)N[C@@H](CCCCN(C)C)C(=O)N4[C@H]3c3ccc(O)cc3)cc2)[C@@]12C(=O)Nc1ccc(I)cc12` showed a composite z-score of 0.219. The same measure for `O=C1C[C@]2(c3ccc([N+](=O)[O-])cc3)C(=O)N(C3CC3)c3cc(CO)ccc3[C@H]2N1C1CCCCC1`: -0.383; for `CN(C)CCCNC(=O)[C@@]1(Cc2ccccc2I)c2ccccc2C(=O)N(C2CCCCC2)[C@H]1c1ccc(CO)cc1`: 0.0646. The figure for `C=CCC(OC(C)=O)[C@@H]1[C@@H](N(Cc2cccc3ccccc23)C(=O)c2ccc(-c3ccccc3)cc2)c2cc(OCCCO)ccc2N1C(=O)Cc1ccc2ccccc2c1` (stereo not given in full) is -0.0773.

`COc1cc(C(O)C2C=CC3C(=O)N(c4ccccc4)C(=O)C3N2Nc2ccccc2F)cc(OC)c1OC` (stereo not given) yielded a composite z-score of 1.11. As for `C=CCN1C(=O)[C@@]2(O[C@@H](CCn3cc([C@H](O)c4ccccc4)nn3)[C@H]([Si](C)(C)c3ccc(OC)cc3)[C@H]2C)c2cc(N3C(=O)c4cccc5cccc3c45)ccc21`, the composite z-score was found to be 0.205. The same measure for `COC(=O)[C@H](Cc1ccc(O)cc1)N[C@@H](/C=C/C1CC1)[C@H](O)Cc1ccccc1`: -0.321; for `COc1ccc([Si](C)(C)[C@@H]2[C@@H](CC(=O)N3CCC[C@H]3CO)O[C@]3(C(=O)N(Cc4cccc(N5CCCCC5=O)c4)c4ccccc43)[C@H]2C)cc1`: 0.21; for `O=C1C[C@@](C(=O)O)(c2ccc([N+](=O)[O-])cc2)[C@@H](c2ccc(CO)cc2)N1C1CCCCC1`: -0.485.

In turn, `CCOC(=O)c1cn(C[C@H](Cc2ccccc2)NC(=O)N[C@H](CO)CCc2oc(C(C)=O)c(C(=O)OC)c2C(=O)OC)nn1` returned a composite z-score of -0.158. The same measure for `NCCCCCCNC(=O)[C@@H]1C[C@@H]2C(=O)N3CCC[C@H]3C(=O)N2[C@@H]1c1cccc(OCCO)c1`: -0.366. The figure for `COCCOC(=O)N1C(=O)[C@@]2(c3cc(C#CCCO)ccc31)[C@H](C(N)=O)[C@H]1C(=O)O[C@H](c3ccccc3)[C@H](c3ccccc3)N1[C@@H]2c1ccccc1OCCO` is 0.135.
